Reference: the supplement of paper PMC4894684
Where “and” joins values, the source holds several entries; their conditions need not be identical. Equal values may be shown once. Where a name gives a salt, the structure may show the parent alone. ± gives the standard deviation of the averaged measurements. About 15 (2%) of roughly 1,000 compounds showed an effect of 50% or more. The list comes from a sample in which strong results are over-represented; it also holds similar structures and randomly drawn compounds.

tested on: HFF; experiment: uninfected host cell viability relative to vehicle control; higher = less host cell toxicity; conditions: 5 µM; 72 h; oxygen 21 %

`CNc1cc(OC)c(C(=O)NC2CCN(Cc3ccccc3)C2C)cc1Cl` (stereo unspecified) [Nemonapride] and `COc1ccc(NC(=O)c2cc(OCCCN(C)C)nn2Cc2ccccc2)cc1` [CFM 1571 hydrochloride] are within error of each other in “uninfected host cell viability” value: 86.9 ± 6.9% for the first, 81.7 ± 2% for the second.

`C[C@H](NC[C@H](O)CP(=O)(O)Cc1ccccc1)c1ccc(Cl)c(Cl)c1` and `CC(C)NCC(O)c1ccc2ccccc2c1` (stereo unspecified) [Pronethalol hydrochloride] are within error of each other in “uninfected host cell viability” value: 87.23 ± 0.39% for the first, 85.9 ± 2.6% for the second.

First: CCOc1ccc(Nc2nc(-c3c(C)nc4ccccn34)cs2)cc1
Second: CCc1ccc(OCc2ccccc2C(=O)Nc2ccc3nc(C)cc(N)c3c2)cc1
The “uninfected host cell viability” value of the first is higher: 73.8 ± 2.5% for the first, 15 ± 0.61% for the second.

Going from `CCCCC[C@H](O)/C=C/[C@H]1[C@H](O)CC(=O)[C@@H]1C/C=C\CCCC(=O)O` [Prostaglandin E2] to `CCCCCCCCCCCC1=C(O)C(=O)C=C(O)C1=O` [Embelin], the “uninfected host cell viability” value falls from 95.2 ± 2.4% to 83.69 ± 0.49%.

Going from `COC(=O)C1=C(C)NC(C)=C(C(=O)OC(C)C)C1c1cccc2nonc12` (stereo unspecified) [Isradipine] to `COC(=O)C1=C(C)NC(C)=C([N+](=O)[O-])[C@H]1c1ccccc1C(F)(F)F`, the “uninfected host cell viability” value falls from 104 ± 7.9% to 68.2 ± 1.7%.

Going from `CC(Cc1ccccc1)(NC(=O)CN)c1ccccc1` (stereo unspecified) [Remacemide hydrochloride] to `CC(=O)NCCc1c(Cc2ccccc2)[nH]c2ccccc12` [Luzindole], the “uninfected host cell viability” value rises from 85.5 ± 1.2% to 101 ± 4.8%.

`CCn1c(=O)[nH]c2ccccc21` and `CC1(CN2CCC(n3c(=O)[nH]c4ccccc43)CC2)OCc2ccccc2-n2cccc21` (stereo unspecified) are within error of each other in “uninfected host cell viability” value: 95.8 ± 5.6% for the first, 94.4 ± 2% for the second.

`CC(/C=C/c1cccc(Oc2ccc(F)cc2)c1)N(O)C(N)=O` (stereo unspecified) and `COc1ccc2cccc(N3CCN(CCNC(=O)c4ccc(F)cc4)CC3)c2c1` are within error of each other in “uninfected host cell viability” value: 82.8 ± 3.7% for the first, 82.7 ± 4% for the second.

`O=C1NN(C(=O)Nc2ccc(Br)cc2)[C@@H](c2ccccc2)[C@@H]1c1ccccc1` and `O=C(NC(NC(=S)Nc1ccc(F)c([N+](=O)[O-])c1)C(Cl)(Cl)Cl)C(c1ccccc1)c1ccccc1` (stereo unspecified) are within error of each other in “uninfected host cell viability” value: 91.67 ± 0.67% for the first, 86.1 ± 11% for the second.

First: CCc1c2c(nc3ccc(O)cc13)-c1cc3c(c(=O)n1C2)COC(=O)[C@]3(O)CC
Second: CCc1cc2c(c(CC)n1)CCC(=O)N2Cc1ccc(-c2ccccc2-c2nn[nH]n2)cc1 [ZD 7155 hydrochloride]
The “uninfected host cell viability” value of the first is lower: 77.3 ± 8.2% for the first, 94.11 ± 0.49% for the second.

Compared with `NCCNC(=O)c1ccc(Cl)cn1` [Lazabemide hydrochloride], `NC(N)=Nc1ccc(Cl)cc1` [4-Chlorophenylguanidine hydrochloride] is lower in “uninfected host cell viability” value: 94.7 ± 1.2% for the first, 87.3 ± 2.5% for the second.

Going from `Nc1[nH]nc2nnc(-c3c(-c4ccccc4)nn4ccccc34)cc12` to `Clc1cccc(Nc2nnc(-c3ccccc3)c3ccccc23)c1`, the “uninfected host cell viability” value falls from 94.685 ± 0.091% to 85.8 ± 0.91%.

Compared with `OC(c1ccccc1)C1CCN(CCc2ccccc2)CC1` (stereo unspecified), `N=C(CC(O)COc1ccccc1-c1ccccc1)N1CCCCC1` (stereo unspecified) is lower in “uninfected host cell viability” value: 101 ± 7.3% for the first, 89.4 ± 2.9% for the second.

`Cc1cc(/C(=C/Nc2ccc(Cl)cc2)C(=O)Nc2ccc(Cl)cc2)on1` and `O=C(O)c1c(Sc2ccccc2)c2cc(Cl)ccc2n1Cc1ccc(Cl)cc1` are within error of each other in “uninfected host cell viability” value: 86.9 ± 4.8% for the first, 93.9 ± 8.2% for the second.

Compared with `Nc1ccc(-c2cccc3c(=O)cc(N4CCOCC4)oc23)cc1`, `CCOC(=O)[C@@H](C)Oc1cccc2c(=O)n(CC(=O)Nc3ccc4c(c3)OCCO4)ccc12` is higher in “uninfected host cell viability” value: 77 ± 0.83% for the first, 84.7 ± 0.99% for the second.

`c1ccc(N2CCN(CCCOc3ccc4c(c3)OCO4)CC2)cc1` [BP 554 maleate] and `CCOc1cc(CC(=O)N[C@@H](CC(C)C)c2ccccc2N2CCCCC2)ccc1C(=O)O` [Repaglinide] are within error of each other in “uninfected host cell viability” value: 90.9 ± 6.9% for the first, 93.7 ± 2.1% for the second.

`CCS(=O)(=O)N(C)[C@H]1c2cc(C#N)ccc2OC(C)(C)[C@@H]1O` (racemic) [Chromanol 293B] and `CC(=O)N(OCc1ccccc1)[C@H]1c2cc(C#N)ccc2OC(C)(C)[C@H]1O` are within error of each other in “uninfected host cell viability” value: 91.3 ± 6.7% for the first, 98.6 ± 2.8% for the second.

Compared with `c1ccc2oc(C3=NCCN3)cc2c1` [2-BFI hydrochloride], `O=S(=O)(c1cccc2cnccc12)N1CCCNCC1` [Fasudil hydrochloride] is higher in “uninfected host cell viability” value: 84.5 ± 0.93% for the first, 90.57 ± 0.53% for the second.

`COc1ccc(-n2[nH]c3c4c(ncc3c2=O)CCCCC4)cc1` and `c1cc2c3c(c1)c1c(n3CCNC2)CCCC1` [WAY 629 hydrochloride] are within error of each other in “uninfected host cell viability” value: 92.03 ± 0.15% for the first, 89.6 ± 5.6% for the second.

`O=C(O)COc1cccc(-c2ocnc2-c2nc(-c3ccccc3)c(-c3ccccc3)o2)c1` and `O=C(O)c1ccc(-c2c[nH]c3ncc(-c4ccccc4)cc23)cc1C1CCCC1` are within error of each other in “uninfected host cell viability” value: 105 ± 3.5% for the first, 109 ± 2.2% for the second.

Compared with `CN(Cc1ccccc1)C(=O)[C@H](Cc1ccc2ccccc2c1)NC(=O)[C@@H]1CCCN1C(=O)Nc1ccccc1[N+](=O)[O-]`, `CNC(=O)[C@@H](Cc1ccccc1)N(C)C(=O)[C@@H](Cc1ccc2ccccc2c1)N(C)C(=O)/C=C/CC(C)(C)N` [Tabimorelin] is lower in “uninfected host cell viability” value: 87.6 ± 1.8% for the first, 79.1 ± 1.2% for the second.

Going from `CC[C@H](CO)Nc1nc(Nc2cccc(-c3ccccn3)c2)c2ncn(C(C)C)c2n1` [(R)-DRF053 dihydrochloride] to `CC(C1=C(CCN(C)C)Cc2ccccc21)c1ccccn1` (stereo in doubt) [(S)-(+)-Dimethindene maleate], the “uninfected host cell viability” value rises from 84.1 ± 1.9% to 94.3 ± 0.97%.

`COc1cc2ncn(-c3cc(OCc4ccccc4C(F)(F)F)c(C(N)=O)s3)c2cc1OC` and `COc1ccc(C(=O)Nc2sc3c(c2C(N)=O)CCCC3)cc1OC` are within error of each other in “uninfected host cell viability” value: 83.8 ± 1.1% for the first, 80.1 ± 2.9% for the second.

`COCCNC(=O)COc1ccc(OCCNC[C@H](O)COc2ccccc2)cc1` [ZD 7114 hydrochloride] and `N#Cc1ccccc1OCC(O)CNCCNC(=O)Nc1ccccc1` (stereo unspecified) are within error of each other in “uninfected host cell viability” value: 83.8 ± 2.3% for the first, 86.9 ± 1.3% for the second.

Going from `CCN(CC)CCCCC1CCN(CC(=O)N2c3ccccc3C(=O)Nc3cccnc32)CC1` to `CC(C)[C@H]1c2ccc(F)cc2CC[C@@]1(CCN(C)CCCc1nc2ccccc2[nH]1)OC(=O)C1CC1` [NNC 55-0396 dihydrochloride], the “uninfected host cell viability” value falls from 89.2 ± 4.3% to 15.68 ± 0.031%.

Compared with `O=C1c2ccccc2C(Cc2ccnc(F)c2)(Cc2ccnc(F)c2)c2ccccc21`, `O=C(O)Cc1cccc(OCCCN(Cc2cccc(C(F)(F)F)c2Cl)CC(c2ccccc2)c2ccccc2)c1` [GW 3965 hydrochloride] is higher in “uninfected host cell viability” value: 90.8 ± 1.9% for the first, 99.5 ± 3.2% for the second.

First: NC(=O)N1C(=O)/C(=C(\O)c2cccs2)c2cc(Cl)ccc21 [Tenidap]
Second: C[C@H](NC(=O)c1sccc1OCc1ccc(Cl)cc1)c1ccccc1
The “uninfected host cell viability” value of the first is lower: 89.1 ± 2% for the first, 115 ± 1.5% for the second.

Going from `COCC(=O)O[C@]1(CCN(C)CCCc2nc3ccccc3[nH]2)CCc2cc(F)ccc2[C@@H]1C(C)C` [Mibefradil dihydrochloride] to `CC1=C(C(=O)OCCN(Cc2ccccc2)c2ccccc2)C(c2cccc([N+](=O)[O-])c2)C(P2(=O)OCC(C)(C)CO2)=C(C)N1` (stereo unspecified) [Efonidipine hydrochloride monoethanolate], the “uninfected host cell viability” value rises from 79.7 ± 4.6% to 98.4 ± 7.4%.

`CCCCN1CCCC1CNC(=O)c1cc(C#N)c2ccccc2c1OC` (stereo unspecified) [Nafadotride] and `CCCCNC(=O)[C@@H]1Cc2ccccc2N1C(=O)[C@@H](N)CC` [Butabindide oxalate] are within error of each other in “uninfected host cell viability” value: 84.8 ± 2.4% for the first, 88.3 ± 5.3% for the second.

`COc1cc(C[C@H]2C(=O)OC[C@@H]2Cc2ccc(OC)c(OC)c2)ccc1O` [Arctigenin] and `CCC(NC(C)C)C(O)c1ccc(O)c2[nH]c(=O)ccc12` (stereo unspecified) [Procaterol hydrochloride] are within error of each other in “uninfected host cell viability” value: 90 ± 1.6% for the first, 87.5 ± 1.7% for the second.

`C[C@@H](CN1CCC(n2c(=O)[nH]c3cc(Cl)ccc32)CC1)NC(=O)c1ccc2ccccc2c1` and `CN1c2cc3c(cc2N=C(c2ccc(C(=O)O)cc2)c2ccccc21)C(C)(C)CCC3(C)C` are within error of each other in “uninfected host cell viability” value: 94.4 ± 5.7% for the first, 100 ± 8.6% for the second.

First: NC(=O)c1ccc(-c2nc(-c3ccccn3)c(-c3ccc4c(c3)OCO4)[nH]2)cc1
Second: Cn1cc(/C=C2\C(=O)Nc3cccnc32)c2ccccc21
The “uninfected host cell viability” value of the first is higher: 92.28 ± 0.26% for the first, 67.8 ± 1.2% for the second.

First: CC(O)(C(=O)Nc1ccc(S(=O)(=O)c2ccccc2)cc1)C(F)(F)F (stereo unspecified)
Second: CC(C)[C@H](NS(=O)(=O)c1ccc(-c2ccc(Br)cc2)cc1)C(=O)O
The “uninfected host cell viability” value of the first is higher: 99.7 ± 2.5% for the first, 87.2 ± 2.2% for the second.

First: Clc1ccccc1CNCC1CCC(CNCc2ccccc2Cl)CC1 (stereo unspecified)
Second: CCC(=O)NC1Cc2ccccc2C(c2ccccc2)C1 (stereo unspecified)
The “uninfected host cell viability” value of the first is lower: 83.3 ± 1.1% for the first, 99.58 ± 0.97% for the second.

Compared with `Nc1nc(-c2ccc(Cl)c(Cl)c2)c(-c2ccncc2)s1` [CGH 2466 dihydrochloride], `Cc1ccc(NC2=CC(=O)c3sc(C)nc3C2=O)cc1` [Ryuvidine] is lower in “uninfected host cell viability” value: 87.4 ± 1.5% for the first, 16.8 ± 0.66% for the second.

`CC[N+](C)(CC)CC(=O)Nc1c(C)cccc1C` [N-Methyllidocaine iodide] and `Cc1cc(C)c(S(=O)(=O)Nc2cccc(C(F)(F)F)c2)c(C)c1` are within error of each other in “uninfected host cell viability” value: 87.9 ± 3.1% for the first, 82.4 ± 6.6% for the second.

Going from `COc1ccc2[nH]c([S+]([O-])Cc3ncc(C)c(OC)c3C)nc2c1` (stereo unspecified) [Omeprazole] to `CCN(CC)CCCC(C)Nc1nc(C)cc(Nc2ccc3nc(C)cc(N)c3c2)n1` (stereo unspecified), the “uninfected host cell viability” value falls from 85.1 ± 2.2% to 80.4 ± 1.2%.

Going from `c1nc(CC2CCNCC2)c[nH]1` [Immepip dihydrobromide] to `CCCCC1CCC(c2nc(-c3ccncc3)no2)CC1` (stereo unspecified), the “uninfected host cell viability” value rises from 81.5 ± 3.3% to 102 ± 3.9%.

`Cc1nn(C)c2nc(NNC(=O)Nc3cc(Cl)nc(Cl)c3)cc(C(C)C)c12` and `Cc1cc2nc3c(=O)[nH]c(=O)nc-3n(C)c2cc1C=O` are within error of each other in “uninfected host cell viability” value: 89.2 ± 3.1% for the first, 94 ± 2% for the second.

Going from `O=C(Nc1ccccc1)C12CC1C(=NO)c1ccccc1O2` (stereo unspecified) to `CCCCC/N=c1\ccn(Cc2ccccc2)c2ccccc12`, the “uninfected host cell viability” value falls from 96.71 ± 0.12% to 83.1 ± 2.5%.

`Cc1c(C(=O)N(C)C2CCCCC2)sc2nc3ccc(N)cc3n12` and `CS(=O)(=O)Nc1c(O)ccc2c1CCCC2C1=NCCN1` (stereo unspecified) are within error of each other in “uninfected host cell viability” value: 83.6 ± 2.2% for the first, 84.9 ± 2.8% for the second.

Going from `CN(C)CCCSC(=N)N` [Dimaprit dihydrochloride] to `CCCCCCCCc1ccc(-c2ccc(C(=O)O)cc2)cc1`, the “uninfected host cell viability” value falls from 95.8 ± 1.1% to 85.5 ± 5%.

Compared with `CC(=Cc1ccc(C(=O)O)cc1)c1ccc2c(c1)C(C)(C)CCC2(C)C`, `Nc1nc2c(cnn2CCc2ccccc2)c2nc(-c3ccco3)nn12` is higher in “uninfected host cell viability” value: 80.4 ± 2.1% for the first, 96.8 ± 2.3% for the second.

Going from `CC[C@@H]1Cn2c(c3nc(-c4ccccc4)nc-3n(C)c2=O)N1` to `CCCCCCCCCCCCCCCCn1cc[n+](Cc2ccccc2)c1C`, the “uninfected host cell viability” value falls from 89.2 ± 4.1% to 32 ± 6.6%.

With `CN(N=O)C(=O)N[C@@H](C=O)[C@@H](O)[C@H](O)[C@H](O)CO` [Streptozocin] the “uninfected host cell viability” value was 86.9 ± 5.4%.

With `N[C@@H](Cn1ccc(=O)n(Cc2ccccc2C(=O)O)c1=O)C(=O)O` the “uninfected host cell viability” value was 84.8% and 85.7%.
For `C[S+]([O-])c1ccc(-c2nc(-c3ccc(F)cc3)c(-c3ccncc3)[nH]2)cc1` (stereo unspecified), the “uninfected host cell viability” value was 89.4% and 88.6%.
